Screening data deposited in PubChem by National Center for Advancing Translational Sciences (NCATS).
Shown are actives, neighbours in structure and some others; about 7.3% of the full set was active somewhere.
Tau FP inhib – tau fibrillization inhibition (FP). K18 P301L tau heparin fibrillization, Alexa594 FP, 6 h. Potency, µM (series often up to 57.7 µM), inactives show top-dose activity, negative = inhibition, actives largely listed as inhibitors. 280,000 tested, 0.39% active. AID 1468; note: nearly all actives have a fitted effect of over 55% in size
Target sequence (P10636 561-689 P618L limits assumed): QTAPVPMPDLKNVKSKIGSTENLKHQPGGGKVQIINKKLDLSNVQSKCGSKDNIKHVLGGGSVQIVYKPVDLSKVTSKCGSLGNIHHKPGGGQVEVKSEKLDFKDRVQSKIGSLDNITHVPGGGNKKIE
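FP of Alexa 594-tau after heparin (20 uM) induction. Substrate: human K18 P301L, 15 uM unlabeled, 0.24 uM labeled. Buffer 100 mM sodium acetate pH 7. 6 hr, 37 C.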
RORg inh – ROR gamma (mouse) transcription inhibition; P51450; Drosophila S2 Gal4-RORgamma UAS-luciferase reporter, 20 h; Potency, µM (highest dose often 53.6 µM), without a hit: at the highest dose activity change, negative = inhibition, usual class: inhibitors; 310,000 tested, 5.4% active; note: nearly all actives have a fitted effect of over 60% in size
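Compounds are pin-transferred onto Drosophila Schneider cells expressing a copper-inducible Gal4–ROR gamma transactivation domain fusion. After 1 hr, copper sulfate is added to 700 uM final; luciferase is read 20 hr later.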
VP16 counter – counter-screen for ROR gamma inhibitors: Gal4-VP16 reporter | Drosophila S2 Gal4-VP16 UAS-luciferase, luminescence, 20 h | Potency, µM (series often up to 53.6 µM), inactives show top-dose activity, negative = inhibition, actives largely listed as inhibitors | 310,000 tested, 3.5% active | AID 2546;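 note: Gal4-VP16 expression switched on by copper sulfate through the metallothionein promoter; nearly all actives have a fitted effect of over 50% in size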
Tau ThT inhib – blocks human tau fibril formation measured by thioflavin T | recombinant tau K18 P301L, heparin-induced fibrillization, ThT fluorescence | Potency, µM (titrated, usually from 57.4 µM), without a hit: top-dose activity, negative = inhibition, hits mostly inhibitors | 270,000 tested, 2.1% active | AID 1460; note: nearly all actives have a fitted effect of over 55% in size
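Recombinant human tau K18 fragment […] carrying P301L, 15 uM unlabeled plus 0.24 uM Alexa 594-labeled, was fibrillized with 20 uM heparin in 100 mM sodium acetate pH 7 for 6 hr at 37 C; 30 uM ThT fluorescence read after 1 hr.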
Tau fluor counter – counter-screen for tau fibril formation inhibitors; Potency, µM (top dose mostly 57.7 µM), for the others: top-dose activity change, negative = decrease; 280,000 tested, 0.93% active; AID 1463; tau K18 P301L Alexa594 fluorescence, heparin fibrillization; note: nearly all actives have a fitted effect of over 55% in size
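Human tau K18 P301L (15 uM unlabeled, 0.24 uM Alexa 594-labeled) in 100 mM sodium acetate pH 7 with 20 uM heparin, 6 hr at 37 C. ThT 30 uM added, 1 hr ambient; Alexa 594 FP and total fluorescence read at 555/632 nm.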
An asterisk follows results filed as active; u = inconclusive; x = no result shown; [ ] = another dose, or the depositor's remark. Calls come from the whole dose curve; as a rule, active = well fitted curve in the direction sought with a large enough effect; inconclusive = small, poorly fitted or top-dose-only effect, or another doubt; inactive = no such curve, though single readings can be large; an effect the other way counts as inactive or inconclusive. % is set by controls: 0 for no effect and ±100 for the full control effect; potency is the fitted concentration of half-maximal effect.

SMILES | Tau FP inhib | RORg inh | VP16 counter | Tau ThT inhib | Tau fluor counter
S=c1[nH]nc(-c2ccc(Cl)cc2)n1-c1ccc2c(c1)OCCO2 | 1% | 3.2µM* | 7.1µM* | -12% | -11%
O=C1/C(=C/c2cccnc2)SC(=S)N1N1CCOCC1 | -6% | -43% | -14% | u | -12%
COc1ccc(NC(=O)c2nc[nH]c2C(=O)N(C)Cc2ccccc2)cc1 | -7% | 7.1µM* | u | -11% | -27%
CC12CC3CC(C)(C1)CC(C(=O)Nc1nncs1)(C3)C2 | x | u | 18µM* | x | x
O=C(N/N=C\c1ccccc1O)c1ccccc1O | -5% | 1µM* | 35µM* | -4% | -15%
COc1ccc(CCN2C(=O)CC(NNc3ccc([N+](=O)[O-])cc3)C2=O)cc1OC (configuration not stated) | -7% | 1% | 12% | 11µM* | u
CCOC(=O)c1cc(-c2ccccc2)n(CCCC(=O)Nc2ccccc2C)c1C | 7% | x | x | -6% | -2%
Cc1cc(C)cc(NC(=S)NCCSc2ccc(Cl)cc2)c1 | u | 2.8µM* | 5µM* | 2% | u
COc1cccc(CC2(CO)CCCN(Cc3ccc(OC)c(C)c3OC)C2)c1 (configuration not stated) | x | -33%[1.91 µM] | 3% | x | x
COc1cccc(/C=N/n2c(C3CCCCC3)n[nH]c2=S)c1 | x | 4.5µM* | 10µM* | x | x
Cc1ccc(NC(=S)NNC(=O)Cn2nc(C(F)F)cc2C(F)F)cc1 | 7% | 2.2µM* | -25% | -8% | -2%
COCc1[nH]nc2c1C(c1ccccc1Cl)C(C#N)=C(N)O2 (configuration not stated) | -4% | -22% | -17% | -6% | -4%
CN1CCN(S(=O)(=O)c2cccc(C(=O)NCCOc3ccccc3F)c2)CC1 | x | -10% | 4% | x | x
Cc1csc2c(N3CCC(C(=O)O)CC3)ncnc12 | 5% | 10% | 5% | -5% | -6%
CCOCc1cc(CN2CCCC(CNC(=O)c3ccco3)C2)ccc1OC (configuration not stated) | x | -10% | -4% | x | x
O=C(N/N=C/c1ccc(F)cc1)c1ccccc1 | -3% | -30% | -1% | -2% | -5%
O=C(Nc1nc2ccccc2n1CCN1CCCCC1)c1ccco1 | -7% | 0%[10 µM] | u | -7% | -9%
O=C(O)C1CC(CCCP(=O)(O)O)CCN1 (configuration not stated) | x | 8% | 14% | x | x
C=CCN1C(=O)S/C(=C\c2ccc(N3CCOCC3)cc2C)C1=O | 5% | 42% | -18% | u | u
Cc1nc2ccc(-c3nc4ccc(N)cc4[nH]3)cc2[nH]1 | 5% | 11µM* | 8.9µM* | 16µM* | u
NC(=O)CC(NC(=O)c1ccccc1)c1ccc(NCc2ccccc2)c([N+](=O)[O-])c1 (configuration not stated) | -3% | 8% | 6% | 13µM* | -28%
O=C(N/N=C/c1cc(Br)ccc1O)c1ccccc1Cl | -6% | 0.56µM* | 2.5µM* | -13% | u
Oc1nc(Nc2ccccc2)sc1/C=C1\C=Nc2ccccc21 | -14% | -8% | 4% | 3.5µM* | 8.9µM*[quencher]
COC1=C(Nc2ccc(C)cc2)C(=O)c2ccccc2C1=O | u | 10% | -8% | 8.9µM* | u
COc1ccc(CCNC(=O)Cc2c(C)c3cc4c(C)coc4cc3oc2=O)cc1OC | 3% | x | x | 0% | -4%
SMILES | Tau FP inhib | RORg inh | VP16 counter | Tau ThT inhib | Tau fluor counter
CNC(=O)c1nnsc1S(=O)(=O)c1ccc(Cl)cc1 | -7% | 0.56µM* | 0.4µM* | -9% | 0%
CCN(CC)S(=O)(=O)c1ccc(/C=C/C(=O)Nc2cccc(F)c2)cc1 | 35µM* | 20%[10 µM] | -1% | u | u
Oc1ccc(/C=N/Nc2ncc(Cl)cc2Cl)cc1 | x | u | 6% | x | x
CC1CN(S(=O)(=O)c2ccc(C(=O)Nc3nnc(-c4ccc5c(c4)CCCC5)o3)cc2)CC(C)O1 (configuration not stated) | -2% | 0.11µM* | 0.89µM* | -9% | -7%
OC[C@@H]1OC(O)[C@H](O)[C@H](O)[C@H]1O (some centres not stated) | x | 14% | -14% | x | x
COc1ccc2[nH]cc(CCNc3ncncc3-c3ccccc3C(F)(F)F)c2c1 | x | u | 2% | x | x
COc1ccc(OC)c2c(C)cc(N3CCN(C(=O)c4ccc(Cl)cc4)CC3)nc12 | 7% | 2% | -8% | u | u
